DNA Pol III inh: DNA polymerase III holoenzyme inhibition. reconstituted DNA polymerase III holoenzyme replication, biochemical. Potency, µM (doses to about 57.1 µM), for inactives: top-dose activity change, negative = inhibition. 71,000 compounds, 0.25% hits. AID 603; note: potency is the fitted concentration of half-maximal effect; % is set by controls: 0 for no effect and ±100 for the full control effect
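Reconstituted *E. coli* holoenzyme (0.35 nM Pol III, 1 nM beta, 154 nM SSB, 2 nM primase) was preincubated with compound for 15 min at RT. Synthesis on 1.4 nM ssM13Gori ran 35 min, then was stopped with PicoGreen/EDTA and read as dsDNA fluorescence.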
Tau fil binding: binders of human tau filaments; recombinant tau filaments, thioflavin S fluorescence, 15 h; filaments grown with octadecylsulfate alongside compound; 71,000 compounds, 2% hits; Potency, µM (series often up to 57.1 µM), without a hit: at the highest dose activity change, negative = inhibition; P10636;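 note: potency is the fitted concentration of half-maximal effect; % is set by controls: 0 for no effect and ±100 for the full control effect; actives lower thioflavin S fluorescence by blocking filaments or displacing dye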
Target sequence (P10636 whole entry, looked up): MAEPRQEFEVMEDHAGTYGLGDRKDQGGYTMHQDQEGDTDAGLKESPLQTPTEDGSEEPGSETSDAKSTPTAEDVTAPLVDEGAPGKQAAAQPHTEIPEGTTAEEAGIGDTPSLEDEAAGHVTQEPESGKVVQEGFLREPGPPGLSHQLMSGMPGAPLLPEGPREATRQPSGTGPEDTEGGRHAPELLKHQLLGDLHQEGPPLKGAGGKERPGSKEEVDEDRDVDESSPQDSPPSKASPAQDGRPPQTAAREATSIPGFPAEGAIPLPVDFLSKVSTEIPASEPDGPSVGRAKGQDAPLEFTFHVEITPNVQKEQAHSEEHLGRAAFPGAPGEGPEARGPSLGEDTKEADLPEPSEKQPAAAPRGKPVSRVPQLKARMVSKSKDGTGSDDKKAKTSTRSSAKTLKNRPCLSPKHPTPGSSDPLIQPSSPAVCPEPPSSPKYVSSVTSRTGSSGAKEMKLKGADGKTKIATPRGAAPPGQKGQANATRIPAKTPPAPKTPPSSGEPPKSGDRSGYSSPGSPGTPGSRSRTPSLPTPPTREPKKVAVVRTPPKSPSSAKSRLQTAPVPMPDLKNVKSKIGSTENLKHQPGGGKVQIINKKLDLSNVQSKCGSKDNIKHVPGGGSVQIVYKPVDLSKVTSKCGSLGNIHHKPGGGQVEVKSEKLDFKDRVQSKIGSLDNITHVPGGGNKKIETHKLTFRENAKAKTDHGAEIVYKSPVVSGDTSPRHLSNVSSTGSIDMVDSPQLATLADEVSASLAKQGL
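Read-out: ThS fluorescence, 450 nm excitation/510 nm emission; lower signal marks blocked filament formation or displaced dye. Tau at 1 uM with 30 uM ODS, 10 uM ThS, 5 mM DTT, 100 mM NaCl, 10 mM HEPES pH 7.4; 15 h, 37 C.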
Hsp90 Hop PPI: changes Hsp90-Hop TPR2A binding signal, up or down; Potency, µM (doses to about 57 µM), for inactives: at the top dose activity change, negative = inhibition; AlphaScreen TPR2A-His6 binding biotin-Hsp90 C-terminal peptide; 71,000 compounds, 0.44% hits; active = well fitted curve in either direction with a large enough effect; inconclusive = small, poorly fitted or top-dose-only effect, or another doubt; note: potency is the fitted concentration of half-maximal effect; % is set by controls: 0 for no effect and ±100 for the full control effect
15-hLO inh: 15-hLO (ALOX15) enzyme inhibition; purified 15hLO-1, xylenol orange hydroperoxide absorbance; Potency, µM (top dose mostly 57.1 µM), for inactives: top-dose activity change, negative = inhibition, hits mostly inhibitors; 74,000 compounds, 1.4% hits; AID 887; note: potency is the fitted concentration of half-maximal effect; % is set by controls: 0 for no effect and ±100 for the full control effect; nearly all actives have a fitted effect of over 55% in size
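Quantitative HTS in 25 mM Hepes pH 7.5 containing 0.01% Triton X-100: human 15hLO-1 at 40 nM, arachidonic acid at 50 uM, 6 min turnover. Product quantified via ferrous oxidation/xylenol orange, 573:405 nm absorbance ratio.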
YjeE inh: displaces an ADP probe from E. coli YjeE (TsaE); Potency, µM; purified YjeE enzyme, qHTS inhibition assay; 71,000 compounds, 0.05% hits; P0AF67
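Fluorescence polarization of a BODIPY Texas Red–ADP probe (2 uM) bound to purified YjeE (10 uM) was read after 15 min room-temperature incubation with compounds. Loss of polarization marks inhibitors; ADP serves as titrated control.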
* hit, by the source's call; i = inactive; ? = inconclusive; . = no result given; ! = not confirmed by another sample; [ ] = dose if it differs, or a comment. Most compounds without a hit are left out; they make up all but 3.3% or so of the library. Unless noted, calls come from the whole dose curve; as a rule, active = well fitted curve in the direction sought with a large enough effect; inconclusive = small, poorly fitted or top-dose-only effect, or another doubt; inactive = no such curve, though single readings can be large; an effect the other way counts as inactive or inconclusive.

SMILES	DNA Pol III inh	Tau fil binding	Hsp90 Hop PPI	15-hLO inh	YjeE inh
CNC(=O)[C@@H]1O[C@@H](n2cnc3c(NCc4cccc(I)c4)ncnc32)[C@H](O)[C@@H]1O	-3%	6%	0%	-4%	i
CCCCSc1nc2c(cc1C#N)CCC2	2%	4%	12%	?	i
Cc1ccccc1Cn1c(CN2CCN(c3ccc(F)cc3)CC2)nc2c1c(=O)n(C)c(=O)n2C	208%	i	-1%	20µM*	i
C=CCSC1=N/C(=C\c2ccc3c(c2)OCO3)C(=O)S1	4%	19%	18%	-22%	i
CCOC(=O)C(C(=O)OCC)c1cc(Br)c2noc3c2c1C(=O)c1ccccc1-3	-8%	2µM*	?	-19%	i
O=C1c2ccccc2C(=O)c2c1ccc(N1C(=O)c3ccccc3C1=O)c2-c1c(N2C(=O)c3ccccc3C2=O)ccc2c1C(=O)c1ccccc1C2=O	0%[11.4 µM]	?	-1%[11 µM]	.	i
CC1=C[N+](=O)c2ccccc2[N+]1=O	-6%[11.4 µM]	5%[11.4 µM]	2%[11 µM]	6%[11.4 µM]	i
CC(=O)OCC1OC(C#CC(C)(C)C)C=CC1OC(C)=O (stereo not drawn)	.	.	.	-6%[11.4 µM]	.
O=C1CS/C(=N\C(=O)N2c3ccccc3Sc3ccccc32)N1	4%[11.4 µM]	3.2µM*	-13%[11 µM]	?	i
O=C(O)CCCC(=O)NCCCc1ccccc1	-2%[11.4 µM]	4%[11.4 µM]	-6%[11 µM]	2%[11.4 µM]	i
N[C@@H](Cc1cc(-c2ccc(Cl)cc2Cl)cc(CP(=O)(O)O)c1O)C(=O)O	32µM*	40µM*	-3%	13µM*	i
O=C(NCCN1CCOCC1)c1ccc(-n2c(=O)c(=O)[nH]c3ccccc32)cc1	.	.	.	-7%	.
c1ccc2c[n+](CCCC[n+]3ccc4ccccc4c3)ccc2c1	-12%[11.4 µM]	3.2µM*	-3%[11 µM]	3%[11.4 µM]	i
COc1cc(C(Nc2ccc3c(c2)OCO3)C(=O)NC2CCCCC2)cc(OC)c1OC (stereo not drawn)	2%	-23%	?	0.63µM*	i
Cc1ccc(CNC(=O)CN(C)S(=O)(=O)c2cccc3nsnc23)cc1	0%	-8%	-1%	4%	i
CCN(CCCNC(=O)C1CCN(S(=O)(=O)c2cccc3nonc23)CC1)Cc1ccccc1	-2%	20µM*	-7%	-7%	i
CC1=CC(C)(C)Nc2ccccc21	-2%	16µM*!	-5%	-8%	i
CC(=O)O[C@](C)(CCC=C(C)C)C1CC=C(C)CC1 (stereo partly drawn)	.	.	.	13µM*	.
C=CC(C)(O)CCC=C(C)C (stereo not drawn)	-3%	-8%	-5%	-22%	i
COc1cc(C2C(C#N)=C(N)Oc3cc(N(C)C)ccc32)cc2c1OCO2 (stereo not drawn)	2%	206%	-10%	25µM*	i
Cc1[nH]nc2c1C(c1ccccc1)C1=C(CC(C)(C)CC1=O)N2 (stereo not drawn)	3%	8%	-2%	9%	i
COc1ccc(C(=O)N2CCC3(CCCN(C)C3)CC2)cc1	11%	-1%	-3%	6%	i
O=C(NCCC1=CCCCC1)C1CCCN(S(=O)(=O)c2cccc3cccnc23)C1 (stereo not drawn)	3%	1%	?	20µM*	i
O=C(O)CCC(C(=O)O)n1c(O)c(C2=c3ccccc3=NC2=O)sc1=S (stereo not drawn)	-5%	-4%	2%	10µM*	i
NC(=O)NC(=O)[C@H]1CCCC[C@@H]1C(=O)O	-4%[11.4 µM]	14%[11.4 µM]	3%[11 µM]	5%[11.4 µM]	i
SMILES	DNA Pol III inh	Tau fil binding	Hsp90 Hop PPI	15-hLO inh	YjeE inh
COc1cccc(Cn2c(=O)c(-c3cn(C)c4ccccc34)nc3cncnc32)c1	-7%	6%	-6%	-3%	i
COC(=O)NC(CC(C)=O)c1cccs1 (stereo not drawn)	.	.	.	-9%[11.4 µM]	.
O=C1C[C@@H](c2ccc(O)cc2)Oc2cc(O)cc(O)c21	-5%	?	-9%	1%[25.6 µM]	i
C=CCn1c(N)c(C(=O)NCC2CCCO2)c2nc3ccccc3nc21 (stereo not drawn)	0%	49%	?	-9%	i
Cc1sc2ccccc2[n+]1CCC(=O)O	-12%[11.4 µM]	5%[11.4 µM]	-2%[11 µM]	-7%[11.4 µM]	i
CN(C)c1ncc2nc(-c3cccs3)c(=O)n(C3CC3)c2n1	26%	i	4µM*	-8%	i
CC(=O)n1c2ccccc2c2c1c1ccccc1n2C	-8%	31%	-2%	5%	i
COc1ccc2c(c1)-c1nc(NC(=O)c3cccs3)sc1CC2	.	.	.	13µM*	.
O=c1c2ccccc2c2ccccc2c(=O)n1-c1cc2c3ccccc3ccc2c2ccccc12	-3%[11.4 µM]	8%[11.4 µM]	-4%[11 µM]	15%[11.4 µM]	i
COc1ccc(N2CCN(c3oc(COc4ccccc4)nc3C#N)CC2)cc1	-6%	?	13µM*	-6%	i
Cc1ccc2[nH]c(=O)c(-c3nc4cc(C)ccn4c3NCc3ccco3)cc2c1	5%	16µM*	-6%	11%	i
O=c1ccc2cc3c([nH]c4ccc(Br)cc43)oc-2c1O	-9%	13µM*	-6%	25µM*	i
COc1cccc(Cn2c(=O)c(-c3ccc(Cl)cc3)nc3cncnc32)c1	-5%	25µM*	-12%	-15%	i
N#CC1=C(N)N(c2ccccc2C#N)C2=C(C(=O)CCC2)C1c1ccsc1 (stereo not drawn)	-7%	?	?	-13%	i
CCOc1ccc2nc(NS(=O)(=O)c3ccc4c(c3)n(C)c(=O)n4C)sc2c1	-1%	i	-7%	?	i
CC(=O)Nc1ccc(C(=O)CSc2nnc3scc(-c4ccccc4)n23)cc1	-17%	-12%	-1%	10%	i
CN1C=CC=C/C1=C(\C#N)c1nc2ccccc2[nH]1	-9%	32µM*	-7%	-8%	i
COc1ccc([C@@H]2[C@H]3CN(C(C)=O)CC=C3C(C#N)=C(N)C2(C#N)C#N)c2ccccc12	-6%	15%	-13%	13µM*	?
O=C(O)/C=C\c1ccc(O)c(O)c1	-1%	-18%	5%	-7%[25.6 µM]	i
C=CCn1c(SCC(=O)Nc2ccc(NC(=O)c3ccco3)c(OC)c2)nnc1-c1ccncc1	3%	13µM*	-6%	0%	i
CCOC(=O)c1cc(-c2ccc3c(c2)OCCO3)nc2c1c(C)nn2CCC#N	6%	-7%	?	-10%	i

Screening results (PubChem BioAssay)
